Our source for the Potency, PLD induction and max activation values is PubChem BioAssay (Tox21).

Structures are written as SMILES. Records with an inconclusive call do not appear. Unmarked numbers belong to inactive results. Activity calls are given as the source filed them. Unless noted, calls follow the shape of the dose curve; as a rule, active = well fitted curve in the direction sought with a large enough effect in the repeat runs; inconclusive = weak or mixed curves; inactive = no such curve, though single readings can be large; an effect the other way counts as inactive or inconclusive.

Assay [1] is described as follows: qHTS assay to identify aromatase inhibitors - cell viability counter screen (AID 743084).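 Also: cells stimulated with testosterone during compound exposure; nearly all actives have a fitted effect of over 55% in size.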 Also: potency is read from the fitted curve at half-maximal effect.
Assay [2] addresses Aryl hydrocarbon receptor (Homo sapiens) (UniProt P35869). The experiment in a line: qHTS assay to identify small molecule that activate the aryl hydrocarbon receptor (AhR) signaling pathway (AID 743085). Also: nearly all actives have a fitted effect of over 15% in size. Also: potency is read from the fitted curve at half-maximal effect.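 As to activation: HG2L7.5c1 human HepG2 liver cells with stably integrated DRE-driven firefly reporter; series mostly up to about 70 µM.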 Put shortly:
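Reporter assay in engineered HepG2 line HG2L7.5c1, whose plasmid carries twenty dioxin responsive elements upstream of firefly luciferase. Treatment lasted 24 h at 37C; ONE-Glo luminescence gauged induction.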
For orientation: In qHTS, concentration-response curves come from the screen itself.

Assay [3] concerns the target Peroxisome proliferator-activated receptor gamma (Homo sapiens) (UniProt P37231). In words: qHTS assay to identify small molecule agonists of the peroxisome proliferator-activated receptor gamma (PPARg) signaling pathway (AID 743094; active = well fitted activation curve with a large enough effect in the signal ratio in the repeat runs, not every such curve was filed as active; the % refers to the signal ratio). Put shortly: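 Agonist activity was taken from a beta-lactamase reporter (FRET substrate, 1 h at room temperature) in HEK293H cells carrying a PPARg UAS-bla construct. Compounds in DMSO were incubated 17 h at 37C after a 5 h cell pre-incubation.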

Assay [4] in a line: qHTS assay to identify small molecule phospholipidosis (PLD) inducers (AID 1259344; active = well fitted curve in the direction sought with a large enough effect; an effect the other way counts as inactive or inconclusive). Put shortly: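 Cells (HepG2, 900 per well) attach for 4 h, receive LipidTOX Red and compound together, incubate 24 h at 37 C, are fixed 30 min with paraformaldehyde/Hoechst, then imaged at one site per well.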
Assay [5] is described as follows: qHTS assay to identify small molecule that activate the aryl hydrocarbon receptor (AhR) signaling pathway - cell viability counter screen (AID 743086).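 Also: HepG2 liver cells carrying the AhR DRE luciferase reporter; series mostly up to about 70 µM; nearly all actives have a fitted effect of over 45% in size.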 Put shortly:
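HepG2-AhR-luc (HG2L7.5c1) cells, 4000/well, were preincubated 5 h at 37C, exposed to compound in qHTS format for 24 hr at 37C, then given CellTiter-Fluor for 30 min; viability was read as fluorescence in the reporter wells.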

Assay [6] has as its target Nuclear receptor subfamily 1 group I member 2 (Rattus norvegicus) (UniProt Q9R1A7). In words: Rat pregnane X receptor (rPXR) activation by small molecules, qHTS assay (AID 1346983). Also: nearly all actives have a fitted effect of over 20% in size. The following applies: rPXR luciferase reporter cells, One-Glo luminescence, 24 h; max activation: stronger effect = higher value. Put shortly:
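Cell-based rPXR luciferase reporter assay, 2,000 cells per well, rested 5hr at 37 C before compound addition in DMSO, then 24 hr at 37 C. One-Glo reagent was added and luminescence read after 30 min at room temperature.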

The target in assay [7] is Nuclear receptor subfamily 1 group I member 2 (Homo sapiens) (UniProt O75469). In words: CYP3A4 induction through human pregnane X receptor (PXR) by small molecules, qHTS assay (AID 1346984). Also: nearly all actives have a fitted effect of over 40% in size. Put shortly:
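Read-out is luminescence after One-Glo addition, following a 3 hr, 37C incubation with Luciferin-IPA CYP3A4 substrate (3uM final). Before that, compounds were on DPX-2 cells (HepG2 co-transfected with PXR element plus CYP3A4-promoter luciferase) for 24 hr at 37C.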

For assay [8] the target is unchanged. The experiment in a line: Human pregnane X receptor (PXR) activation by small molecules, qHTS assay (AID 1346985). Also: nearly all actives have a fitted effect of over 40% in size. Also: potency is read from the fitted curve at half-maximal effect. The gist of the method:
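DPX-2 cells (HepG2 co-transfected with a PXR response element and a CYP3A4-promoter luciferase construct) were seeded at 2,000 per well, rested 5 hr at 37C, then exposed to DMSO-dissolved compounds for 24 hr. Activation was read as luciferase luminescence.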
% is scaled to controls: 0 for no effect and ±100 for the full control effect.

Nuclear receptor subfamily 1 group I member 2 (Rattus norvegicus), sequence (Q9R1A7 whole entry, looked up): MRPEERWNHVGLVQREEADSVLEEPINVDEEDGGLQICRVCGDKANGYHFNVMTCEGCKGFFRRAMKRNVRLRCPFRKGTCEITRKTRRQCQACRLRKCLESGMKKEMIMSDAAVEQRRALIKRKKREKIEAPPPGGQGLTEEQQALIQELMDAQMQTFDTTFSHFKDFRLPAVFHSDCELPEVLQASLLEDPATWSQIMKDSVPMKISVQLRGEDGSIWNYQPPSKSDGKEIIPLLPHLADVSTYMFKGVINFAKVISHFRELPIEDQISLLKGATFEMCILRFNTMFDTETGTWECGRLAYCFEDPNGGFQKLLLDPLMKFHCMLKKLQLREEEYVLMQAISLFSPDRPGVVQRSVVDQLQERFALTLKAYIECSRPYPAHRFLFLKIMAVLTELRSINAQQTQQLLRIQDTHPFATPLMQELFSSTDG
Aryl hydrocarbon receptor (Homo sapiens), sequence (P35869 whole entry, looked up): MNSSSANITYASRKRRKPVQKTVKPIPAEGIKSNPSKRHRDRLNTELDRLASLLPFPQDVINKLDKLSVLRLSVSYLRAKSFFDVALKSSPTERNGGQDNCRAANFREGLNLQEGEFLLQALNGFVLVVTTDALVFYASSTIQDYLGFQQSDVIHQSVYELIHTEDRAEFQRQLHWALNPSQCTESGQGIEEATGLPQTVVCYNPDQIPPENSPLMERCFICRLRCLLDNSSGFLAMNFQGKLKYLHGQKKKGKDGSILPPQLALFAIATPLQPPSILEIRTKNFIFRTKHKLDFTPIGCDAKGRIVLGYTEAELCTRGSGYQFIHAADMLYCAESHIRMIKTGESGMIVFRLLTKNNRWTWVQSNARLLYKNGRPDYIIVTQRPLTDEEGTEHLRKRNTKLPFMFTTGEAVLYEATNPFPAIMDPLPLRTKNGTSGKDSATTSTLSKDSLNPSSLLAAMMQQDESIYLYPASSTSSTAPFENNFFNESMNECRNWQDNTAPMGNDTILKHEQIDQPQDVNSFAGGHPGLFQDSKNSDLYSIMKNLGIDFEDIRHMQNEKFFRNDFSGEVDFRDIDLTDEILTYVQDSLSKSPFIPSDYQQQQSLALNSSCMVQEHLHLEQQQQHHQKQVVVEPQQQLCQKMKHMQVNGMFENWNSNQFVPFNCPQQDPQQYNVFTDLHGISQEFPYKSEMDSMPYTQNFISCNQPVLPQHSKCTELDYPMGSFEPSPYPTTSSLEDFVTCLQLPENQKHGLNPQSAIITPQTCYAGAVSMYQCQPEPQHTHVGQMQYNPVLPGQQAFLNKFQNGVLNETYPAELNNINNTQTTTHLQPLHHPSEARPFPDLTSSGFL
Peroxisome proliferator-activated receptor gamma (Homo sapiens), sequence (P37231 whole entry, looked up): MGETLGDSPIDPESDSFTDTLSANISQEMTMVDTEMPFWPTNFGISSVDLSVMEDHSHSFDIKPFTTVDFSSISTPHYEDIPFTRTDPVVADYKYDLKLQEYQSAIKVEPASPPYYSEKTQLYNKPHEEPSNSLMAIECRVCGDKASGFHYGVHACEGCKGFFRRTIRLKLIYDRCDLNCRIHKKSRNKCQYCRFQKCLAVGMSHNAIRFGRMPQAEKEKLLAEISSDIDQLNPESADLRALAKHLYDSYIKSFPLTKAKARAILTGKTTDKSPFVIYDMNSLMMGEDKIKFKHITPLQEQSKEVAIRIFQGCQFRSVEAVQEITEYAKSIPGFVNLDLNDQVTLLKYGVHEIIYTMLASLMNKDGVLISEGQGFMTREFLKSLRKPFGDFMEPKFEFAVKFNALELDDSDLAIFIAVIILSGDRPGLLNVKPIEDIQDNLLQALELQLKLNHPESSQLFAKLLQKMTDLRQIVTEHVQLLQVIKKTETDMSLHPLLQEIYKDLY

As to `C[C@H]1C[C@@H]2[C@H]([C@@H](O)C[C@@]3(C)[C@H]2CC[C@]3(O)C(=O)COC(=O)CCC(=O)O)[C@@]2(C)C=CC(=O)C=C12`, the Potency entry in assay [1], in assay [2] and in assay [3] was “inactive” each time. For the same compound, the PLD induction in assay [4] was 0.704% [at 7.66 µM].

Take `CCCCc1cc2c(=O)c(C(=O)OC)c[nH]c2cc1OCc1ccccc1`: the Potency result in assay [1], in assay [2], in assay [3] and in assay [4] was “inactive” in each case.

As to `CC(=O)O[C@H]1C[C@@H]2CC[C@@H]3[C@H](CC[C@@]4(C)[C@H]3C[C@H](N3CC[N+](C)(C)CC3)[C@@H]4OC(C)=O)[C@@]2(C)C[C@@H]1N1CC[N+](C)(C)CC1`, the Potency result in assay [1], in assay [5], in assay [3] and in assay [4] was “inactive” in each case.

Regarding `O=P(O)(O)C(O)(Cc1cnc2ccccn12)P(=O)(O)O`, the Potency entry in assay [1], in assay [5], in assay [3] and in assay [4] was “inactive” in each case.

In the case of `Cn1nnnc1SCC1=C(C(=O)O)N2C(=O)[C@@H](NC(=O)[C@H](O)c3ccccc3)[C@H]2SC1`, the Potency result in assay [1], in assay [5], in assay [3] and in assay [4] was “inactive” throughout.

Consider `c1ccc2c(CCC3CCNCC3)c[nH]c2c1`, for which the Potency result in assay [1], in assay [3] and in assay [4] was “inactive” throughout. Moreover, the Potency in assay [2] was 11.9 µM (active).

For the compound `NC[C@@H]1O[C@H](O[C@H]2[C@@H](O)[C@H](O[C@@H]3[C@@H](O)[C@H](N)C[C@H](N)[C@H]3O[C@H]3O[C@H](CN)[C@@H](O)[C@H](O)[C@H]3N)O[C@@H]2CO)[C@H](N)[C@@H](O)[C@@H]1O`, the Potency result in assay [1], in assay [2], in assay [3] and in assay [4] was “inactive” in each case.

On to `O=C(Nc1ccc(Br)cc1)c1cc(Br)c(Br)s1`, for which the Potency entry in assay [1], in assay [3] and in assay [4] was “inactive” each time. Moreover, the Potency in assay [2] is 16.8 µM (active).

For `C[C@]12C=CC(=O)C=C1CC[C@@H]1[C@@H]2[C@@H](O)C[C@@]2(C)[C@H]1CC[C@]2(O)C(=O)COC(=O)CCC(=O)O`, the Potency result in assay [1], in assay [5], in assay [3] and in assay [4] was “inactive” throughout.

As to `COc1ccc(CCNCC(O)COc2cccc(C)c2)cc1OC` (configuration not stated), the Potency result in assay [1], in assay [5], in assay [3] and in assay [4] was “inactive” throughout.

Turning to `CC(=O)OCC(=O)[C@@]1(O)[C@H](C)C[C@H]2[C@@H]3C[C@H](F)C4=CC(=O)C=C[C@]4(C)[C@H]3[C@@H](O)C[C@@]21C`, the Potency result in assay [1], in assay [5], in assay [3] and in assay [4] was “inactive” throughout.

Consider `CC[C@H](CC[C@@H](C)[C@H]1CC[C@H]2[C@@H]3CC=C4C[C@@H](O)CC[C@]4(C)[C@H]3CC[C@]12C)C(C)C`, for which the Potency entry in assay [1], in assay [2], in assay [3] and in assay [4] was “inactive” throughout.

In the case of `CCCCCCCCCCCCCCCC(=O)OCCC1CCN(CCCN2c3ccccc3Sc3ccc(S(=O)(=O)N(C)C)cc32)CC1`, the Potency entry in assay [1], in assay [2], in assay [3] and in assay [4] was “inactive” in each case.

As for `CS(=O)(=O)Nc1cc2occ(NC=O)c(=O)c2cc1Oc1ccccc1`, the Potency entry in assay [1], in assay [2], in assay [3] and in assay [4] was “inactive” in each case.

Regarding `CO[C@H]1C[C@H](O[C@H]2[C@H](C)[C@@H](O[C@@H]3O[C@H](C)C[C@H](N(C)C)[C@H]3OC(C)=O)[C@@H](C)C[C@]3(CO3)C(=O)[C@H](C)[C@@H](OC(C)=O)[C@@H](C)[C@@H](C)OC(=O)[C@@H]2C)O[C@@H](C)[C@@H]1OC(C)=O`, the Potency entry in assay [1], in assay [5], in assay [3] and in assay [4] was “inactive” in each case.

For the compound `CN1CCN(C2=Nc3ccccc3Cc3ccccc32)CC1`, the Potency entry in assay [1], in assay [2], in assay [5] and in assay [3] was “inactive” throughout.

In the case of `O=C1CSC2(CCN(CCCN3c4ccccc4Sc4ccc(Cl)cc43)CC2)N1`, the Potency in assay [2] was 13.3 µM (active). The max activation in assay [6] was 2.22%. Moreover, the Potency result in assay [7] is “inactive”.

As for `C/C=C(/CC[C@@H](C)[C@H]1CC[C@H]2C3=CC[C@H]4[C@H](C)[C@@H](O)CC[C@]4(C)[C@H]3CC[C@]12C)C(C)C`, the Potency result in assay [1], in assay [2], in assay [5] and in assay [3] was “inactive” in each case.

For the compound `O=C(O[C@H]1CN2CCC1CC2)N1CCc2ccccc2[C@@H]1c1ccccc1`, the Potency entry in assay [1] and in assay [5] was “inactive” each time.

In the case of `CCCCCCCN(CC)CCCC(O)c1ccc(NS(C)(=O)=O)cc1` (configuration not stated), the Potency entry in assay [1], in assay [2] and in assay [5] was “inactive” throughout.

`Cc1cc(/C=C/c2ccc3cc(N(C)C)ccc3[n+]2C)c(C)n1-c1ccccc1`: the Potency in assay [1] was 8.04 µM (active). Also, the max activation in assay [6] is -14%. Besides, the Potency result in assay [8] is “inactive”.

Consider `CN(C)CCOc1ccccc1Cc1ccccc1` (tested in a mixture with another compound), for which the Potency result in assay [2] and in assay [5] was “inactive” in each case.

Turning to `CC(CN1c2ccccc2Sc2ccc(S(=O)(=O)N(C)C)cc21)N(C)C` (configuration not stated), the Potency entry in assay [1] and in assay [3] was “inactive” in each case.

Regarding `CCCCCCCCCCCCCCCC(=O)O[C@@H]1CC(C)=C(/C=C/C(C)=C/C=C/C(C)=C/C=C/C=C(C)/C=C/C=C(C)/C=C/C2=C(C)C[C@@H](OC(=O)CCCCCCCCCCCCCCC)CC2(C)C)C(C)(C)C1`, the Potency entry in assay [1], in assay [2], in assay [5] and in assay [3] was “inactive” throughout.

On to `CC(C)N1CCN(c2ccc(OC[C@H]3CO[C@](Cn4cncn4)(c4ccc(Cl)cc4Cl)O3)cc2)CC1`, for which the Potency entry in assay [1], in assay [3] and in assay [7] was “inactive” in each case. The max activation in assay [6] was -0.695%. The Potency in assay [8] is 5.62 µM (active).
